Data from ChEMBL document CHEMBL3433997, “St. Jude Leishmania screening dataset” (2016).

Each molecule was assayed against Solute carrier family 2, facilitated glucose transporter member 1 (Homo sapiens) (UniProt P11166) (assay: ST_JUDE_LEISH: Cytotoxicity at 2uM final concentration against transgenic Leishmania Mexicana promastigotes LmGLUT1 that are glucose transport deficient and complemented with the human glucose transporter GLUT1. Activity is measured by DNA content using SYBR green in vitro).
Assay type: functional

Chain of Solute carrier family 2, facilitated glucose transporter member 1 (Homo sapiens) (P11166 whole entry): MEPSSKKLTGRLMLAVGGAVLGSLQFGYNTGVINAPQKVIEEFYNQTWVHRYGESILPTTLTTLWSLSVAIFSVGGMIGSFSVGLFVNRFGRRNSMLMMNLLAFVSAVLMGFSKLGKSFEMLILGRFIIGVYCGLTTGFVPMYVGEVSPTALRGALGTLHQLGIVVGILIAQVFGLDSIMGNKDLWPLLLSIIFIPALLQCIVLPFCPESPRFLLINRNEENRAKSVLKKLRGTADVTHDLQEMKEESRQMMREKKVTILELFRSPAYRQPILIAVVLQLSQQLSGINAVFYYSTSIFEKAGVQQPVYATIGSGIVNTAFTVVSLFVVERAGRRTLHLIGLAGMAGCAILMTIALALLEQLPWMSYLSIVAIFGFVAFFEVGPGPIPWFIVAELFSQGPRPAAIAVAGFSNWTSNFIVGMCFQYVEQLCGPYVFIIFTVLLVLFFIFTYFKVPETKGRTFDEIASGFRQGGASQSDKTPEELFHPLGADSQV

Structure (SMILES)	inhibition
CO/C(=C\C=C\c1cc2cc(Cl)c(Cl)cc2[nH]1)C(=O)NCCCN1CCN(c2cccc(O)c2)CC1	10.4%
O=C(Nc1nc(-c2cc(F)ccc2F)cs1)c1cncc(Br)c1	4.6%
CC1(C)NC(N)=NC(=N)N1OCOc1ccc(Cl)cc1	3.62%
Cc1cc(NC2CCCC2)nc(Nc2ccc(F)cc2)n1	8.81%
CCCCc1cc(NCC)nc(Nc2ccc(OC)cc2)n1	20.3%
Cc1cc(N[C@@H](Cc2ccccc2)C(=O)Nc2ccccc2)nc(NCCc2cccs2)n1	4.14%
CC(C)(C)c1nn(-c2ccccc2)c2[nH]c(=O)c(CNC3CCCC3)cc12	3.76%
CCN(CC)CCN(Cc1ccc(-c2ccc(C(F)(F)F)cc2)cc1)C(=O)Cn1c(CCc2ccc(F)cc2)nc(=O)c2ccccc21	2.98%
NC1CCCN(Cc2ccc(-c3cccc(-c4nc5ccccc5[nH]4)c3)cc2)C1 (stereo not given)	3.53%
Cc1cc(N[C@@H](Cc2ccccc2)C(=O)NC2CCCC2)nc(NCc2ccccc2C)n1	6.22%
Cc1cc(C(=O)Nc2ccc3c(c2)CCN3C2CCN(Cc3ccc(O)cc3)C2)no1 (stereo not given)	4.29%
CCN(CC)CCN(Cc1ccc(-c2ccc(C(F)(F)F)s2)cc1)C(=O)Cn1c(CCc2cccc(F)c2F)nc(=O)c2ccccc21	1.5%
CN1CCC(N2CCN(C(=O)c3cccc(-c4cccc(-c5nc6ccccc6[nH]5)c4)c3)CC2)CC1	0.86%
CC(=O)N(C)c1ccc(C(=O)Nc2cccc(-c3cccc(-c4nc5cccc(C)c5[nH]4)c3)c2)cc1	3.67%
Nc1nc(N)c2c(ccc3c2ccn3C2CCCCC2)n1	24.3%
